{"source": "PubChem BioAssay (NCI)", "note": "Where “and” joins values, the source holds several entries; their conditions need not be identical. Equal entries are not always repeated. Compounds without any hit were thinned out: in the full panel of roughly 83,000, 20% have a hit.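 Note: values are percent growth. 100 is the growth of untreated cells, values between 100 and 0 indicate rising inhibition; between -100 and 0 indicates cell death.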 Unmarked numbers belong to inactive results. Calls of active or inactive are those of the source. Rule for the calls: active = growth percent below 10; inactive = the rest."}
{"tested_on": "MDA-MB-468 breast", "test": "NCI-60 one-dose screen, 48 h (100 = growth as untreated, 0 = no growth, -100 = all killed)", "details": "10 µM unless noted"}
{"smiles": "Cc1ccc(-n2cc(/C=N/NC(=O)c3nc(N)n[nH]3)c(-c3ccc(S(C)(=O)=O)cc3)n2)cc1", "growth": "105%"}
{"smiles": "c1ccc(C2CCCCC2)c(OCCCCCN2CCNCC2)c1", "growth": "-36.2% (active)"}
{"smiles": "COc1ccc2nc(N=Nc3c(O)ccc4ccccc34)sc2c1", "growth": "25.3%"}
{"smiles": "Fc1ccccc1CSc1ncnc2nc[nH]c12", "growth": "97.6%"}
{"smiles": "O=C(O)COc1ccccc1F", "growth": "93.5%"}
{"smiles": "O=C1c2ccccc2C2(c3ccc(O)cc3)c3ccccc3Oc3cccc1c32", "note": "(stereo not given)", "growth": "-8.79% (active)"}
{"smiles": "Clc1ccc(N/N=C(/c2ccccc2)c2ccccn2)nc1", "growth": "4.13% (active)"}
{"smiles": "COC(=O)/C(CCC=C(C)C)=C1\\[C@@H](OC(C)=O)C[C@@]2(C)[C@H]1C[C@@H](O)[C@H]1[C@@]3(C)CC[C@H](NC(=O)c4cnccn4)[C@@H](C)[C@@H]3CC[C@@]12C", "growth": "106%"}
{"smiles": "O=C(/C=C\\c1ccc(Cl)c(Cl)c1)c1ccccc1", "growth": "79.8%"}
{"smiles": "O=C(Nc1ccc([N+](=O)[O-])cc1Cl)c1cc(Cl)ccc1O", "growth": "-21.5% (active) and -24.3% (active)"}
{"smiles": "CN=c1ccc2nc3ccc(N)cc3sc-2c1", "growth": "-5.28% (active)"}
{"smiles": "CC(C)OC(=O)c1ccc2[nH]c(O)c(C(=Nc3ccc(N(C)C(=O)CN4CCN(C)CC4)cc3)c3ccccc3)c2c1", "growth": "-91% (active)"}
{"smiles": "O=S(=O)(Oc1ccc(Br)cc1)c1ccc(Cl)cc1", "growth": "105%"}
{"smiles": "c1ccc2[nH]c(Cc3nc4ccccc4[nH]3)nc2c1", "growth": "102%"}
{"smiles": "CN[C@@]12CC3(C=CC(=O)C=C3)O[C@]1(Cc1ccc(OC)cc1)N(C)C(=O)N2", "growth": "23.7%"}
{"smiles": "CCOP(C)(=O)/C(Cc1ccc(OC)c(OC)c1)=N\\O", "note": "(stereo not given)", "growth": "96.5%"}
{"smiles": "Nc1c(Br)cc2c(c1Br)Cc1cc(Cl)ccc1-2", "growth": "-5.33% (active)"}
{"smiles": "CN(C)CCCC(=O)Nc1ccc(Cn2nnc3c2C(=O)c2nnn(Cc4ccc(NC(=O)CCCN(C)C)cc4)c2C3=O)cc1", "growth": "-62.7% (active)"}
{"smiles": "CNc1ccc(Cl)cc1S(=O)(=O)c1ccccc1[N+](=O)[O-]", "growth": "72.7%"}
{"smiles": "CC(C)(C)c1ccc(S(=O)(=O)Oc2ccc(-c3sc4cc(OS(=O)(=O)c5ccc(C(C)(C)C)cc5)ccc4c3C(=O)c3ccc(OCCN4CCCCC4)cc3)cc2)cc1", "growth": "90%"}
{"smiles": "CC(=O)Nc1ccc(/C=N/N2CCCCCC2)cc1", "growth": "98.6%"}
{"smiles": "C/C=C\\COc1cc(C)c(Cl)cc1Cl", "growth": "91.5%"}
{"smiles": "Cc1cccc(C[C@H](NC(=O)Nc2ccc(C)cc2F)C(=O)N[C@@H]2C(=O)N3C[C@H](O)C[C@H]3C(=O)N3CCN(C)C[C@H]3C(=O)N[C@@H](C)C(=O)N3C[C@H](C)C[C@H]3C(=O)O[C@H]2C)c1", "growth": "6.46% (active)"}
{"smiles": "N#Cc1ccc(-n2nnc3ccccc32)cc1C#N", "growth": "99.5%"}
{"smiles": "CCn1c(-c2nonc2N)nc2c(C#CC(C)(C)O)ncc(OC[C@H]3CCCNC3)c21", "growth": "31.5%"}
{"smiles": "Cc1cc2nc(CN)[nH]c2cc1C", "growth": "103%"}
{"smiles": "CCC(=O)c1c(C)[nH]c(C)c1C", "growth": "54.4%"}
{"smiles": "CCC(CC)N1C(=O)/C(=c2\\sc3n(c2=O)C2C(NN=3)N(CC)C(=O)N2CC)c2ccccc21", "note": "(stereo not given)", "growth": "42.8%"}
{"smiles": "CC(C)c1ncc([N+](=O)[O-])n1C", "growth": "104%"}
{"smiles": "C/C(=N\\Nc1cccc(Cl)n1)c1ccccn1", "growth": "-31.3% (active)"}
{"smiles": "O=C(N/N=C/c1cccc2ccccc12)C1CC1", "growth": "120% and 106%"}
{"smiles": "c1ccc(-c2cc3n4c(-c5ccccc5)nn(-c5ccccc5)c4cnc-3n2)cc1", "growth": "70.2%"}
{"smiles": "CCc1cnc2ccccc2c1/C=C/c1ccc(N(C)C)cc1", "growth": "24.9%"}
{"smiles": "Cn1c(=O)c2c(nc(N/N=C/c3ccccc3Cl)n2C)n(C)c1=O", "growth": "102%"}
{"smiles": "CCC1(CC)NC(=O)c2c(c3ccc(Cl)c(Cl)c3n2C)C1C#N", "note": "(stereo not given)", "growth": "106%"}
{"smiles": "COc1ccc(C2C=C(c3ccc(Cl)c(Cl)c3)N=C3SC(C)=CN32)cc1", "note": "(stereo not given)", "growth": "88.6%"}
{"smiles": "Clc1ccc2c(c1)N(CCCN1CCCC1)c1ccccc1S2", "growth": "16.4%"}
{"smiles": "COc1ccc(/C=N\\NC(=O)c2cnn(CC(O)c3ccccc3)c2N)cc1OCc1ccc(Cl)cc1", "note": "(stereo not given)", "growth": "76.8%"}
{"smiles": "Cc1ccc2nc(C)c(-c3nnc(SCc4ccc(C#N)cc4)o3)n2c1", "growth": "87.5%"}
{"smiles": "N#Cc1cnc2cc(OC[C@@H](O)CO)c(NC(=O)CC3CSSC3)cc2c1Nc1ccc(OCc2cccc(F)c2)c(Cl)c1", "growth": "-74.8% (active)"}
